Test results from PubChem BioAssay (Tox21).
Values without a mark were called inactive. Calls follow the shape of the dose curve; as a rule, active = well fitted curve in the direction sought with a large enough effect in the repeat runs; inconclusive = weak or mixed curves; inactive = flat fitted curve, though single readings scatter.

assay: qHTS assay to test for compound auto fluorescence at 535 nm (green) in HEK293 cell free culture (AID 720682); settings: cell-free medium, green autofluorescence 485/535 nm, active compounds read high; series mostly up to 91.3 µM; activity change: at the top concentration
Procedure, shortened: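 Intrinsic compound fluorescence is measured in culture medium containing 10% FBS, with excitation at 485 nm and detection at 535 nm, referenced to fluorescein.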
% is scaled to controls: 0 for no effect and ±100 for the full control effect.

| Compound | activity change |
| --- | --- |
| O=C1C(=O)c2ccccc2C(O)=C1C1CCC(c2ccc(Cl)cc2)CC1 (stereo unspecified) | -0.0167% [at 18.6 µM] |
| COc1ccccc1N1CCN(CC(O)COc2cccc3ccccc23)CC1 (stereo unspecified) | 0.025% [at 46 µM] |
| CN1CC(=O)N2[C@H](c3ccc4c(c3)OCO4)c3[nH]c4ccccc4c3C[C@@H]2C1=O | 0.0006% [at 46 µM] |
| O=C1c2ccccc2C(=O)C1c1nc2ccccc2c(Br)c1O | 0.154% |
| N#CCCN(CCO)CCO | -0.331% |
| CCOC(=O)C1=C(C)NC(C)=C(C(=O)OC)C1c1cccc(Cl)c1Cl (stereo unspecified) | 0.0918% [at 46 µM] |
| O=[N+]([O-])c1ccc(O/N=C/c2cc(Br)c(O)c(Br)c2)c([N+](=O)[O-])c1 | -0.148% |
| C/C=C/C=C/C=O | 0.198% |
| O=c1cc(-c2ccccc2)oc2ccc3ccccc3c12 | 0.0725% |
| Nc1nc2ccc([N+](=O)[O-])cc2s1 | -0.184% |
| CCC(C)COC(C)=O (stereo unspecified) | -0.304% |
| CCOC(=O)OC(C)OC(=O)[C@@H]1N2C(=O)[C@@H](NC(=O)[C@H](N)c3ccccc3)[C@H]2SC1(C)C (stereo partly specified) | -0.0186% [at 18.6 µM] |
| Brc1cc(Br)c(Oc2cc(Br)c(Br)cc2Br)cc1Br | -0.0121% [at 46 µM] |
| C[C@@H]1CN(CCCn2c3ccccc3c3ccccc32)C[C@H](C)N1 | 0.0879% [at 46 µM] |
| O=C1Cc2ccccc2N1c1c(Cl)cccc1Cl | -0.11% |
| Cc1cc(O)ccc1O | -0.0584% |
| CC1(C)[C@H](C(=O)O)N2C(=O)C[C@H]2S1(=O)=O | 0.0022% [at 46 µM] |
| Cc1cc(=O)c2c(O)c3c(O)cc(=O)c4c3c3c(cc(O)c1c23)C(C)(C)C=4O | 3.9% [at 46 µM] |
| CCCCC(CC)COP(=O)(O)O (stereo unspecified) | -0.0345% [at 95.7 µM] |

| Compound | activity change |
| --- | --- |
| c1ccc2sc(SN(C3CCCCC3)C3CCCCC3)nc2c1 | 0.0317% [at 95.7 µM] |
| CCCCCCCCOc1ccc(C(=O)O)cc1 | -0.0737% |
| C[C@H]1c2cccc(O)c2C(O)=C2C(=O)[C@]3(O)C(O)=C(C(N)=O)C(=O)[C@@H](N(C)C)[C@@H]3[C@@H](O)[C@@H]21 | 0.0165% [at 46 µM] |
| CCCC(C(=O)OCCN(CC)CC)(c1ccccc1)c1ccccc1 | 0.0474% [at 46 µM] |
| O=C(CCCN1CC=C(n2c(=O)[nH]c3ccccc32)CC1)c1ccc(F)cc1 | 0.0064% [at 46 µM] |
| C=CCc1ccccc1OCC(O)CNC(C)C (stereo unspecified) | 0.216% [at 46 µM] |
| CN(C)CCC=C1c2ccccc2C=Cc2ccccc21 | -0.0779% [at 46 µM] |
| N#CCc1ccc(Cl)cc1Cl | -0.0161% |
| O=C(/C=C/c1ccccc1)OCCc1ccccc1 | 0.107% |
| CC(C)(c1ccccc1)c1ccccc1 | -0.174% |
| CCOc1ccc(Cc2nccc3cc(OCC)c(OCC)cc23)cc1OCC | 0.0026% [at 18.6 µM] |
| CCCCCCCCC(CCCCCC)C(=O)O (stereo unspecified) | 0.0357% |
| Oc1c(I)cc(I)c2cccnc12 | 0.0406% [at 46 µM] |
| CC(=O)NC1(c2cccc(F)c2)CCN(CC[C@@]2(c3ccc(Cl)c(Cl)c3)CN(c3ccccc3)C(=O)CO2)CC1 | -0.0029% |
| CN1C(=O)c2ccccc2C1=O | -0.175% |
| CC(=O)Oc1ccc([N+](=O)[O-])cc1CCl | 0.0056% |
| C=C(C)C(=O)OCCOCCOC(=O)C(=C)C | -0.0505% |
| CC(=O)N/N=C/c1ccc([N+](=O)[O-])o1 | -0.103% [at 46 µM] |
| CC1(C)O[C@@H]2C[C@H]3[C@@H]4C[C@H](F)C5=CC(=O)C=C[C@]5(C)[C@H]4[C@@H](O)C[C@]3(C)[C@]2(C(=O)CO)O1 | -0.178% [at 18.6 µM] |

assay: qHTS assay to test for compound auto fluorescence at 590 nm (red) in HEK293 cell free culture (AID 720683); settings: cell-free medium autofluorescence, Ex540/Em590 red; series mostly up to 91.3 µM; fluorescence, % of fluorescent control: at the top concentration
Procedure, shortened: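 Red-channel autofluorescence of compounds in culture medium (DMEM, 10% FBS), no cells, measured at 540/590 nm. Rose Bengal sodium is the reference fluorophore for equivalence.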

| Compound | fluorescence, % of fluorescent control |
| --- | --- |
| O=C1C(=O)c2ccccc2C(O)=C1C1CCC(c2ccc(Cl)cc2)CC1 (stereo unspecified) | 0.0147% [at 18.6 µM] |
| COc1ccccc1N1CCN(CC(O)COc2cccc3ccccc23)CC1 (stereo unspecified) | 0.0342% [at 46 µM] |
| CN1CC(=O)N2[C@H](c3ccc4c(c3)OCO4)c3[nH]c4ccccc4c3C[C@@H]2C1=O | -0.406% [at 46 µM] |
| O=C1c2ccccc2C(=O)C1c1nc2ccccc2c(Br)c1O | -0.0589% |
| N#CCCN(CCO)CCO | -0.313% |
| CCOC(=O)C1=C(C)NC(C)=C(C(=O)OC)C1c1cccc(Cl)c1Cl (stereo unspecified) | 0.138% [at 46 µM] |
| O=[N+]([O-])c1ccc(O/N=C/c2cc(Br)c(O)c(Br)c2)c([N+](=O)[O-])c1 | -0.0522% |
| C/C=C/C=C/C=O | -0.373% |
| O=c1cc(-c2ccccc2)oc2ccc3ccccc3c12 | -0.25% |
| Nc1nc2ccc([N+](=O)[O-])cc2s1 | -0.459% |
| CCC(C)COC(C)=O (stereo unspecified) | -0.478% |
| CCOC(=O)OC(C)OC(=O)[C@@H]1N2C(=O)[C@@H](NC(=O)[C@H](N)c3ccccc3)[C@H]2SC1(C)C (stereo partly specified) | -0.265% [at 18.6 µM] |
| Brc1cc(Br)c(Oc2cc(Br)c(Br)cc2Br)cc1Br | -0.26% [at 46 µM] |
| C[C@@H]1CN(CCCn2c3ccccc3c3ccccc32)C[C@H](C)N1 | 0.0643% [at 46 µM] |
| O=C1Cc2ccccc2N1c1c(Cl)cccc1Cl | -0.258% |
| Cc1cc(O)ccc1O | -0.026% |
| CC1(C)[C@H](C(=O)O)N2C(=O)C[C@H]2S1(=O)=O | 0.358% [at 46 µM] |
| Cc1cc(=O)c2c(O)c3c(O)cc(=O)c4c3c3c(cc(O)c1c23)C(C)(C)C=4O | 2.5% [at 46 µM] |
| CCCCC(CC)COP(=O)(O)O (stereo unspecified) | -0.105% [at 95.7 µM] |

| Compound | fluorescence, % of fluorescent control |
| --- | --- |
| c1ccc2sc(SN(C3CCCCC3)C3CCCCC3)nc2c1 | 0.0856% [at 95.7 µM] |
| CCCCCCCCOc1ccc(C(=O)O)cc1 | 0.123% |
| C[C@H]1c2cccc(O)c2C(O)=C2C(=O)[C@]3(O)C(O)=C(C(N)=O)C(=O)[C@@H](N(C)C)[C@@H]3[C@@H](O)[C@@H]21 | -0.0759% [at 46 µM] |
| CCCC(C(=O)OCCN(CC)CC)(c1ccccc1)c1ccccc1 | 0.233% [at 46 µM] |
| O=C(CCCN1CC=C(n2c(=O)[nH]c3ccccc32)CC1)c1ccc(F)cc1 | -0.488% [at 46 µM] |
| C=CCc1ccccc1OCC(O)CNC(C)C (stereo unspecified) | 0.183% [at 46 µM] |
| CN(C)CCC=C1c2ccccc2C=Cc2ccccc21 | -0.406% [at 46 µM] |
| N#CCc1ccc(Cl)cc1Cl | 0.082% |
| O=C(/C=C/c1ccccc1)OCCc1ccccc1 | 0.147% |
| CC(C)(c1ccccc1)c1ccccc1 | 0.0149% |
| CCOc1ccc(Cc2nccc3cc(OCC)c(OCC)cc23)cc1OCC | 0.116% [at 18.6 µM] |
| CCCCCCCCC(CCCCCC)C(=O)O (stereo unspecified) | 0.0069% |
| Oc1c(I)cc(I)c2cccnc12 | -0.0819% [at 46 µM] |
| CC(=O)NC1(c2cccc(F)c2)CCN(CC[C@@]2(c3ccc(Cl)c(Cl)c3)CN(c3ccccc3)C(=O)CO2)CC1 | 0.137% |
| CN1C(=O)c2ccccc2C1=O | -0.578% |
| CC(=O)Oc1ccc([N+](=O)[O-])cc1CCl | 0.173% |
| C=C(C)C(=O)OCCOCCOC(=O)C(=C)C | -0.0199% |
| CC(=O)N/N=C/c1ccc([N+](=O)[O-])o1 | -0.236% [at 46 µM] |
| CC1(C)O[C@@H]2C[C@H]3[C@@H]4C[C@H](F)C5=CC(=O)C=C[C@]5(C)[C@H]4[C@@H](O)C[C@]3(C)[C@]2(C(=O)CO)O1 | -0.673% [at 18.6 µM] |
